Bioassay records: PubChem, National Center for Advancing Translational Sciences (NCATS)
KCNH2 3.1 block: KCNH2 3.1 (human) potassium channel inhibition. U2OS KCNH2 3.1, thallium flux FluxOr; active compounds read low. activity change, % (tested at about 1.8 µM). actives 0.95% (n = 340,000);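 active = maximum activity change below -70%; inconclusive = maximum activity change from -70% to -50%; inactive = maximum activity change above -50%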;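 also: thallium influx rate constant from kinetic fluorescence after stimulation buffer; % is scaled to controls: 0 for no effect and ±100 for the full control effect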
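FluxOr-based Tl+ influx in U2OS cells transduced with KCNH2 3.1 virus; rate constants normalized to DMSO controls.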
CBFb RUNX1 block: inhibitors of human CBF-beta and RUNX1 interaction; Potency, µM (titrated, usually from 59.8 µM), without a hit: top-dose activity, negative = inhibition, most hits filed as inhibitors; 230,000 tested, under 10 active; Q01196+Q13951; AlphaScreen CBFb-His/RUNX1-biotin binding, biochemical; AID 1477; also: % of control where 0% means no effect
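His-tagged CBF-beta and biotinylated RUNX1 (30 nM each) were premixed 20 min at room temperature, exposed to compound for 15 min, then given nickel-chelate and streptavidin AlphaScreen beads (50 ng each). After 90 min, AlphaScreen signal was read.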
PLK1 PBD block: PLK1 (human) polo-box domain binding inhibition | Plk1 PBD binding of FITC phosphopeptide, fluorescence polarization | P53350 | AID 720504 | actives 2.8% (n = 360,000) | Potency, µM, for inactives: max response, negative = inhibition, most hits filed as inhibitors; also: potency is read from the fitted curve at half-maximal effect; series mostly up to about 57 µM; % is scaled to controls: 0 for no effect and ±100 for the full control effect; nearly all actives have a fitted effect of over 65% in size
MBNL1-CUG inh: MBNL1-poly(CUG) RNA binding inhibition; Q9NR56; TR-FRET MBNL1-His/biotin-(CUG)12 binding, 665/545 ratio; Potency, µM (top dose mostly 57.5 µM), inactives show at the top dose activity change, negative = inhibition, actives largely listed as inhibitors; actives 0.036% (n = 280,000); AID 2675; active = well fitted inhibition curve with a large enough effect in the signal ratio, with a control signal flat, not every such curve was filed as active; inconclusive = small, poorly fitted or top-dose-only effect, or effect the other way, or a change in a side signal; inactive = no such curve, though single readings can be large or run the other way; the % refers to the signal ratio; also: potency is read from the fitted curve at half-maximal effect; % is scaled to controls: 0 for no effect and ±100 for the full control effect
Target sequence (Q9NR56 whole entry, looked up): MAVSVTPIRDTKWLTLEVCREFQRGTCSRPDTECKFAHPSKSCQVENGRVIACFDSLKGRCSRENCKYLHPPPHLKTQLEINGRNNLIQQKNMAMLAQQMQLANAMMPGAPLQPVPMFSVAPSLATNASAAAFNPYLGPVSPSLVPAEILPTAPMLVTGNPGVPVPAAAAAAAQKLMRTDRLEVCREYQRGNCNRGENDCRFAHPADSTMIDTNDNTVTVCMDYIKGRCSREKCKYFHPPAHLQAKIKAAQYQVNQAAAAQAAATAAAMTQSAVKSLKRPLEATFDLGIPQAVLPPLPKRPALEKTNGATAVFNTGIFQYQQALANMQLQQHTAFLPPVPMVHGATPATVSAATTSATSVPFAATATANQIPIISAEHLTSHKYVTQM
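Ratiometric TR-FRET (665 over 545 nm, excitation 340 nm) tracks disruption of MBNL1-His/biotin-(CUG)12 complex after 60 min at room temperature, with compounds at 92 nM to 58 uM final.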
VDR inh: vitamin D3 receptor (human) inhibition. P11473. VDR-SRC2-3 peptide fluorescence polarization, 2 h. Potency, µM, without a hit: max response, negative = inhibition, usual class: inhibitors. actives 0.93% (n = 400,000). AID 504847; also: potency is read from the fitted curve at half-maximal effect; % is scaled to controls: 0 for no effect and ±100 for the full control effect
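Measured by FP: displacement of SRC2-3 coactivator peptide from VDR by library compounds, following a two-hour ambient incubation.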
hERG WT inh: KCNH2 (human, wildtype) channel inhibition | Q12809 | U2OS, BacMam KCNH2, thallium flux FluxOr; active compounds read low | activity change, % at 1.84 µM | actives 0.37% (n = 340,000) | AID 720551;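 active = maximum activity change below -70%; inconclusive = maximum activity change between -70% and -50%; inactive = maximum activity change above -50%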; also: % is scaled to controls: 0 for no effect and ±100 for the full control effect
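U2OS cells were transduced with wild-type KCNH2 virus (2.03 x 10^8 / mL) for 4 h at room temperature, then cultured overnight at 37 C. Thallium flux was read with FluxOr dye. Rate constants were normalized to DMSO controls.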
An asterisk follows results filed as active; ! = a repeat was not active. Most compounds without a hit are left out; they make up all but 3.8% or so of the library. Unless noted, calls follow the shape of the dose curve; as a rule, active = well fitted curve in the direction sought with a large enough effect; inconclusive = small, poorly fitted or top-dose-only effect, or another doubt; inactive = no such curve, though single readings can be large; an effect the other way counts as inactive or inconclusive.

For Cc1nn(CC(=O)N2CCc3ccccc32)c(C)c1S(=O)(=O)NC(C)(C)C the results were KCNH2 3.1 block -21.4, PLK1 PBD block 0.3%, VDR inh 9.5% and hERG WT inh -282.9*.
Screening CN1/C(=C\C(=O)COC(=O)CNC(=O)c2ccc3ccccc3c2)C(C)(C)c2ccccc21 returned KCNH2 3.1 block 5.0, CBFb RUNX1 block -15.1%, PLK1 PBD block 18.9µM*, MBNL1-CUG inh 21.4%, VDR inh -28.4% and hERG WT inh 4.4.
Screening CCC(C)OC(=O)/C(C#N)=C\c1ccc(-c2cccc(C(F)(F)F)c2)o1 (stereo unspecified) returned VDR inh -6.4%.
Screening CCCCN(CCCC)CCNC(=O)c1cn(CC)c2ccc(S(=O)(=O)N(C)C3CCCCC3)cc2c1=O returned KCNH2 3.1 block -82.6*, PLK1 PBD block -2.7%, MBNL1-CUG inh -10.2%, VDR inh -12.9% and hERG WT inh -70.2*.
`CSc1ccc(CNC(=O)c2cc3c(=O)n(Cc4ccco4)ccc3nc2C)cc1` gave VDR inh 2.4%.
For COc1ccc(C(=O)C2CCCN(Cc3cc(Cl)ccc3O)C2)c(OC)c1 (stereo unspecified) the results were KCNH2 3.1 block -74.2*, PLK1 PBD block 1.3%, MBNL1-CUG inh -5.2%, VDR inh 20.9% and hERG WT inh 17.5.
Screening COc1cccc(N2CCN(C(=O)c3cc4c(=O)n(Cc5cccs5)ccc4nc3C)CC2)c1 returned VDR inh 6.0%.
`Cc1ccccc1C(=O)Nc1ccnn1C1CCN(CC2CC=CCC2)CC1` (stereo unspecified) gave KCNH2 3.1 block -43.8, PLK1 PBD block -17.3%, MBNL1-CUG inh -5.2%, VDR inh -16.0% and hERG WT inh -2.6.
`C#CCNC(=O)C(C)c1ncc(C(F)(F)F)cc1Cl` (stereo unspecified) gave KCNH2 3.1 block -13.9, CBFb RUNX1 block inconclusive, PLK1 PBD block 6.7µM*, MBNL1-CUG inh -15.5%, VDR inh inconclusive and hERG WT inh -2.0.
`CN(C)c1ccncc1C(=O)Nc1ccc(F)cc1F` gave KCNH2 3.1 block 20.5, CBFb RUNX1 block 17.6%, PLK1 PBD block -11.0%, MBNL1-CUG inh -7.2%, VDR inh -4.4% and hERG WT inh 1.0.
Screening O=C(c1ccc([N+](=O)[O-])cc1)N1CCN(c2ncc(Br)cn2)CC1 returned KCNH2 3.1 block -23.0, PLK1 PBD block 26.7µM*, MBNL1-CUG inh 10.2%, VDR inh inconclusive and hERG WT inh 2.5.
Screening Nc1ccc(C(=O)Nc2ccc3cc(S(=O)(=O)O)ccc3c2)cc1 returned KCNH2 3.1 block 1.4, PLK1 PBD block -12.7%, VDR inh -11.2% and hERG WT inh -6.0.
`O=C1c2ccccc2-c2onc3ccc(NCc4ccco4)c1c23` gave KCNH2 3.1 block -13.3, CBFb RUNX1 block inconclusive, PLK1 PBD block 3.36µM*, MBNL1-CUG inh inconclusive, VDR inh inconclusive and hERG WT inh -6.5.
Cc1cc(C)c2sc(N(CCCN(C)C)C(=O)c3ccc(Br)s3)nc2c1 was read as KCNH2 3.1 block -82.4*, CBFb RUNX1 block 5.9%, PLK1 PBD block -1.2%, MBNL1-CUG inh 10.8%, VDR inh 33.0% and hERG WT inh -23.0.
`COc1ccc(CCNC(=O)Cn2nnc(-c3cccc(C(F)(F)F)c3)n2)cc1OC` gave VDR inh -1.9%.
Screening CCCSc1nnc(NC(=O)CSc2sc3c(O)cc(=O)[nH]c3c2C#N)s1 returned KCNH2 3.1 block 8.6, PLK1 PBD block 16.8µM*, MBNL1-CUG inh 23.9%, VDR inh -0.9% and hERG WT inh -0.2.
For COc1ccc(OC)c(C(=O)NC(CC(N)=O)c2ccc(NCC3CC3)c([N+](=O)[O-])c2)c1 (stereo unspecified) the results were KCNH2 3.1 block -121.3*, PLK1 PBD block -9.0%, MBNL1-CUG inh inconclusive, VDR inh -6.8% and hERG WT inh 0.5.
Screening Cc1[nH]n(-c2ccccc2)c(=O)c1C(c1ccc(C(=O)O)cc1)c1c(C)[nH]n(-c2ccccc2)c1=O returned KCNH2 3.1 block -4.4, CBFb RUNX1 block -3.4%, PLK1 PBD block 8.44µM*, MBNL1-CUG inh inconclusive, VDR inh -10.6% and hERG WT inh 5.8.
CC(C)SCC(=O)Nc1ncc2c(n1)-c1ccccc1CC2 was read as KCNH2 3.1 block 3.6, CBFb RUNX1 block 2.0%, PLK1 PBD block 18.9µM*, MBNL1-CUG inh 12.1%, VDR inh 7.0% and hERG WT inh -6.8.
Screening c1ccc2c(c1)CCC[C@H]2Nc1nc2ccccc2[nH]1 returned VDR inh -4.5%.
For Oc1ccc(C2CNCc3sccc32)cc1O (stereo unspecified) the results were KCNH2 3.1 block 6.9, CBFb RUNX1 block 18.9%, PLK1 PBD block -10.3%, VDR inh 12.6µM*! and hERG WT inh 2.7.
`COc1ccc(NC(=O)CSc2nnc(C3CC3)n2C)cc1` gave KCNH2 3.1 block -37.6, CBFb RUNX1 block 6.0%, PLK1 PBD block 23.8µM*, MBNL1-CUG inh 4.1%, VDR inh 28.2µM* and hERG WT inh -15.1.
Screening Cn1ccc2cc(S(=O)(=O)N3CCC(C(=O)NCCc4ccccc4)CC3)ccc21 returned VDR inh 0.2%.
Screening COc1cc(NC(=O)CN2CCN(CC(=O)Nc3ccc(F)cc3)CC2)cc(OC)c1 returned VDR inh -9.4%.
Screening C/C=C/C=C\C(=O)Nc1cccc(C2=NOC3(C2)C[C@@H](C(N)=O)N(C(=O)c2cc([N+](=O)[O-])cc([N+](=O)[O-])c2C)C3)c1 (stereo partly specified) returned KCNH2 3.1 block 0.4, CBFb RUNX1 block -16.4%, PLK1 PBD block 33.6µM*, MBNL1-CUG inh inconclusive, VDR inh inconclusive and hERG WT inh -17.6.
`CNC(=O)c1cc2n(n1)CCCN(Cc1ccc(F)cc1)C2=O` gave VDR inh 10.1%.
`CCOc1ccc2nc3cc(N)ccc3c(N)c2c1` gave CBFb RUNX1 block -13.4% and VDR inh 12.6µM*.
`CC1(C(=O)N2Cc3ccccc3C2)CCN1C(=O)Cc1ccccc1` (stereo unspecified) gave PLK1 PBD block -15.1%.
c1ccc2c(-c3nc4ccccc4[nH]3)cccc2c1 was read as KCNH2 3.1 block -122.1*, PLK1 PBD block 1.2% and hERG WT inh 16.3.
